# Source: PubChem BioAssay (National Center for Advancing Translational Sciences (NCATS))
# Hits are enriched below; roughly 5.9% of the tested compounds scored in any of these assays.
# GLP-1R agonist: GLP-1 receptor (human) agonism; P43220; HEK293 GLP-1R CRE-luciferase, luminescence, 4-6 h; cells express a hypersensitive GLP-1R form; Potency, µM (doses to about 45.6 µM), without a hit: at the top dose activation, usual class: activators; actives 0.007% (n = 380,000); further: % of control where 0% means no effect
# HEK293 tox: cytotoxicity in counter-screen for GLP-1R inverse agonists. actives 0.13% (n = 410,000). HEK293 cAMP-luciferase reporter cells, luminescence, 24 h. Potency, µM (doses to about 38.3 µM), for the others: top-dose activity change, negative = inhibition, usual class: inhibitors;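 further: loss of luciferase light is scored as toxicity; on the % scale 0 is the no-effect control and ±100 the full control effect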
#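 MLSMR compounds, 24 hr on cells at 37 deg C/5% CO2; luminescence after luciferase reagent (12 min RT). Inhibition counted as the undesired cytotoxic outcome.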
# RORg inh: inhibitors of mouse ROR gamma transcriptional activity. AID 2551. actives 5.4% (n = 310,000). Drosophila S2 Gal4-RORgamma UAS-luciferase reporter, 20 h. P51450. Potency, µM (top dose mostly 53.6 µM), inactives show top-dose activity change, negative = inhibition, actives largely listed as inhibitors; further: on the % scale 0 is the no-effect control and ±100 the full control effect; nearly all actives have a fitted effect of over 60% in size
# Target sequence (P51450 whole entry, looked up, the tested form may be a part): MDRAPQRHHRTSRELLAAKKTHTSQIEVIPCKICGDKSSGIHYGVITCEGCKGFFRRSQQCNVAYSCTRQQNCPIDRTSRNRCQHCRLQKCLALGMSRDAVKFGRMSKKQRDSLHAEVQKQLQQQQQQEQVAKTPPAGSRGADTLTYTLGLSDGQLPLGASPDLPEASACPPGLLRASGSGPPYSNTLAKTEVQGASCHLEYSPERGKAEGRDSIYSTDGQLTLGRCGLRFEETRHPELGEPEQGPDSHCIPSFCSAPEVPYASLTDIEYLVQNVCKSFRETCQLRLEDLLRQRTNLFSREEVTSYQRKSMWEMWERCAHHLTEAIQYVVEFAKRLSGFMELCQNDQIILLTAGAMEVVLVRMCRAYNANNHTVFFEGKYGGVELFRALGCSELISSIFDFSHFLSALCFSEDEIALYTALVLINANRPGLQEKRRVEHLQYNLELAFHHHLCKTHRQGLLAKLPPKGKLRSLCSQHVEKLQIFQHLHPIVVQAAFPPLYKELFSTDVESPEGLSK
#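 Compounds are pin-transferred onto Drosophila Schneider cells expressing a copper-inducible Gal4–ROR gamma transactivation domain fusion. After 1 hr, copper sulfate is added to 700 uM final; luciferase is read 20 hr later.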
# GLP-1R inv ag: GLP-1 receptor (human) inverse agonism; AID 624417; HEK293 GLP-1R CRE-luciferase, luminescence, 24 h; GLP-1R form is constitutively active; actives 1.6% (n = 410,000); Potency, µM (series often up to 38.3 µM), inactives show at the top dose activity change, negative = inhibition, actives largely listed as inhibitors; P43220; further: on the % scale 0 is the no-effect control and ±100 the full control effect; nearly all actives have a fitted effect of over 55% in size
#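 Readout was luciferase luminescence, measured 12 min after detection reagent at room temperature. Beforehand, GLP-1R reporter HEK293 cells had sat 12 h, then received compounds for 24 hr at 37 deg C.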
# Gal4-VP16 FLuc: counter-screen for ROR gamma inhibitors: Gal4-VP16 reporter; Drosophila S2 Gal4-VP16 UAS-luciferase, luminescence, 20 h; Potency, µM (top dose mostly 53.6 µM), without a hit: at the highest dose activity, negative = inhibition, usual class: inhibitors; actives 3.5% (n = 310,000);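 further: Gal4-VP16 expression switched on by copper sulfate through the metallothionein promoter; on the % scale 0 is the no-effect control and ±100 the full control effect; nearly all actives have a fitted effect of over 50% in size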
# Active calls of the source: *; u = inconclusive; x = not tested or not shown; ! = not confirmed by another sample; [ ] = dose if it differs, or a comment. The call rests on the fitted dose curve; in most records, active means well fitted curve in the direction sought with a large enough effect; inconclusive means small, poorly fitted or top-dose-only effect, or another doubt; inactive means no such curve, though single readings can be large; an effect the other way counts as inactive or inconclusive. Potency means the concentration at half of the fitted maximal effect.
SMILES,GLP-1R agonist,HEK293 tox,RORg inh,GLP-1R inv ag,Gal4-VP16 FLuc
CCCn1c(=O)c2c(nc3n2CCCN3CCc2ccccc2)n(C)c1=O,16%,6%,u,u,-1%
CCN1CCN(CCCNC(=O)Cn2nc(C)n3c(cc4c(OC)cccc43)c2=O)CC1,x,-10%,x,0%,x
CCCC(=O)Nc1nnc(CC(=O)N2CCCC2)s1,-6%,0%,1.3µM*,10%,-6%
O=C(CN(C(=O)c1ccc(Cl)cc1)C1CCCCC1)Nc1ccc(Cl)c([N+](=O)[O-])c1,0%,5%,u,u,-17%
Nc1nc(-c2ccccc2)cs1,-2%,25%,8%,6%,6%
COc1ccccc1-n1c(CNC(=O)c2cccs2)n[nH]c1=S,1%,-2%[7.66 µM],-23%,-11%[7.66 µM],4%
S=C(NN=C(C1CC1)C1CC1)Nc1ccccc1,-2%,-4%,11µM*,-4%,18µM*
Cc1ccc(-n2ncc3c(NCCCn4ccnc4)ncnc32)cc1,x,20%,x,u,x
COc1ccc(CN(C(=O)Cn2nnc(-c3ccc(C)o3)n2)C(C(=O)NCC2CCCO2)c2ccco2)cc1 (stereo not drawn),7%,1%,5µM*,-28%,7.1µM*
COc1cc(C2NC(=S)NC(c3ccccc3)=C2C(C)=O)cc(Br)c1OCC(N)=O (stereo not drawn),7%,3%,-19%,7%,5%
CCCCc1ccc(NC(=S)Nc2cccnc2)cc1,2%,-13%,13µM*,9%,13µM*
Cc1ccc(NC(=O)c2cc(C(C)(C)C)nn2Cc2ccccc2)cc1,-22%,-20%,-16%,4µM*,-19%
COc1ccc2[nH]cc(CCNc3ncncc3-c3cccc(C#N)c3)c2c1,x,x,u,x,-4%
COc1ccc(N2C(C)=CS/C2=C(/C#N)c2nnc(N3CCOCC3)n2-c2ccccc2)cc1,2%,6%,13µM*,-5%,0%
Cc1cccc(Cn2c(-c3ccccc3)nc3ccccc32)c1,x,-14%,x,u,x
Cc1cc(C)cc(NC(=O)CSc2nnc(Cc3cccn3C)n2-c2ccc(F)cc2)c1,9%,-15%,u,u,11µM*
O=C(CCCN1C(=O)/C(=C/c2cccc(Br)c2)SC1=S)Nc1cccnc1,3%,-22%,14µM*,u,-9%
CCOC(=O)N1CCC(N(CCN(C)C)C(=S)Nc2cccc(Cl)c2)CC1,-1%,-5%,-39%,11µM*,-17%[10 µM]
CCOC(=O)/C(=C\c1ccc(OC(F)F)cc1)C1=Nn2c(nnc2-c2ccc(Cl)cc2)SC1,-18%,-13%,6.3µM*,u,5.6µM*
Cc1cc(C)n(-c2nc(C)c(C)c(=O)n2CC(=O)Nc2ccc([N+](=O)[O-])cc2)n1,x,-1%,x,10%,x
CSCCC(NC(=O)C1CCC(C)CC1)C(=O)OCC(=O)c1ccc(Cl)cc1 (stereo not drawn),1%,10%,7%,5%,4µM*
O=C(COc1ccccc1)Nc1nnc(-c2ccc3c(c2)CCCC3)o1,-3%,-13%,5.6µM*,11%,3.5µM*
CCn1c2c(c(=O)n3ncc(C(=O)Nc4cccc(Cl)c4C)c13)CN(Cc1ccc(OC)cc1)CC2,x,-2%,x,-10%,x
COc1ccc(CCN(C)C(=S)Nc2ccc(SC(F)F)cc2)cc1OC,22%,1%,20µM*,u,u
COc1cccc(CN2CCN(Cc3cc4ccccc4o3)CC2CCO)c1 (stereo not drawn),-1%,-6%,6%[1.91 µM],u,5%
SMILES,GLP-1R agonist,HEK293 tox,RORg inh,GLP-1R inv ag,Gal4-VP16 FLuc
Cc1cc(Cl)ccc1NC(=O)CN1C(=O)CSc2ccc(S(=O)(=O)N3CCOCC3)cc21,5%,-21%,0%,11µM*,2%
Cc1ccc2nc(-c3ccc(NC(=O)COc4ccccc4)cc3)sc2c1,x,-1%,x,-17%,x
Cc1cccc(Oc2ccc3c(c2)Oc2ccccc2NC3=O)c1,x,-1%,x,7%,x
COc1cccc2c1C(=O)c1c(O)c3c(c(O)c1C2=O)C[C@](O)(C(C)=O)C[C@H]3O[C@@H]1C[C@H](N)[C@H](O)[C@H](C)O1,x,x,5.6µM*,x,4.5µM*
O=C(N/N=C/c1cc(Br)cs1)c1ccccc1[N+](=O)[O-],3%,-15%,5.6µM*,u,7.9µM*
C=CCC(O)CC1C2C(CC(O)CC=C)C3C1C3C2OC(C)(C)C (stereo not drawn),x,x,-6%[10 µM],x,1%[10 µM]
O=C(Nc1ccc(Oc2ccc(NC(=O)Nc3ccccc3Cl)cc2)cc1)Nc1ccccc1Cl,9%,2%,2.5µM*,-10%,u
CCCN1CCN(C(=O)c2cc(COc3ccc4ncccc4c3)on2)CC1,0%,4%,13µM*,11%,20µM*
S=C(NCc1ccncc1)Nc1ccccc1,-2%,8%,18%,4%,2%
N#C/C(=C\c1cccs1)C(=O)NCc1ccccc1,12%,-5%,34%,-1%,15%
CCCOc1ccc(C(=O)N2CCN(Cc3ccc4c(c3)OCO4)CC2)cc1,1%,-2%,-18%,7.9µM*,-6%
Cc1ccnc(NC(=O)CCC(=O)c2cccs2)c1,-5%,3%,x,5.6µM*,x
COc1ccccc1N1CCN(C(=O)CCc2nnc3n(C)c(=O)c4sccc4n23)CC1,-2%,0%,x,-16%,x
O=C(/C=C/c1ccco1)Nc1cccc(NC(=O)/C=C/c2ccco2)n1,0%,-25%,18%,u,u
C/C1=C2N=C(/C=C3N=C(/C(C)=C4\[N-][C@@H]([C@H](CC(N)=O)[C@]4(C)CCC(=O)NC[C@@H](C)OP(=O)([O-])O[C@@H]4[C@@H](O)[C@H](n5cnc6cc(C)c(C)cc65)O[C@@H]4CO)[C@@]4(C)N=C1[C@H](CCC(N)=O)[C@@]4(C)CC(N)=O)[C@H](CCC(N)=O)C\3(C)C)[C@@H](CCC(N)=O)[C@@]/2(C)CC(N)=O.[CH3-].[Co+3],-12%,x,x,x,x
CCOc1ccc(CNC(=O)Cn2nc(C)c3nn(-c4ccc(Cl)cc4)c(C)c3c2=O)cc1OC,x,-5%,x,-2%,x
COc1ccccc1NC(=O)Cn1c(=O)n(Cc2ccccc2)c(=O)c2sc3ccccc3c21,0%,2%,x,16%,x
COc1ccc(-c2nc3ccccc3c(=O)n2O)cc1,-2%,1%,13µM*,u,u
CCC(CC)c1nnc(NC(=O)c2cc(C(=O)OC)cc([N+](=O)[O-])c2)s1,1%,-4%,7.1µM*,10%,u
O=C(N/N=C/c1ccc(-c2ccccc2[N+](=O)[O-])o1)[C@H]1C[C@@H]1c1ccccc1,8%,u,u,u,11µM*
CC(C)c1ccc(C(=O)NN2CCOCC2)cc1,-5%,2%,u,2%,u
